# Laboratory results reported in publication PMC4336329 (PLoS ONE, 2015).
# Among all 310,000 compounds or so, about 14,000 (4.5%) showed an effect of 50% or more. Effects have a minus sign here. Only a selection was taken, and strong results are over-represented in it overall.
# Biological target: human ether-à-go-go-related gene (hERG) potassium channel (human, UniProt Q12809)
# Test: primary screen, population patch clamp on CHO cells stably expressing hERG; higher = less effect of the substance
# 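Further: peak tail current of the secondary pulse compared with the same well before compound.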
# Chain of human ether-à-go-go-related gene (hERG) potassium channel (Q12809 whole entry, looked up): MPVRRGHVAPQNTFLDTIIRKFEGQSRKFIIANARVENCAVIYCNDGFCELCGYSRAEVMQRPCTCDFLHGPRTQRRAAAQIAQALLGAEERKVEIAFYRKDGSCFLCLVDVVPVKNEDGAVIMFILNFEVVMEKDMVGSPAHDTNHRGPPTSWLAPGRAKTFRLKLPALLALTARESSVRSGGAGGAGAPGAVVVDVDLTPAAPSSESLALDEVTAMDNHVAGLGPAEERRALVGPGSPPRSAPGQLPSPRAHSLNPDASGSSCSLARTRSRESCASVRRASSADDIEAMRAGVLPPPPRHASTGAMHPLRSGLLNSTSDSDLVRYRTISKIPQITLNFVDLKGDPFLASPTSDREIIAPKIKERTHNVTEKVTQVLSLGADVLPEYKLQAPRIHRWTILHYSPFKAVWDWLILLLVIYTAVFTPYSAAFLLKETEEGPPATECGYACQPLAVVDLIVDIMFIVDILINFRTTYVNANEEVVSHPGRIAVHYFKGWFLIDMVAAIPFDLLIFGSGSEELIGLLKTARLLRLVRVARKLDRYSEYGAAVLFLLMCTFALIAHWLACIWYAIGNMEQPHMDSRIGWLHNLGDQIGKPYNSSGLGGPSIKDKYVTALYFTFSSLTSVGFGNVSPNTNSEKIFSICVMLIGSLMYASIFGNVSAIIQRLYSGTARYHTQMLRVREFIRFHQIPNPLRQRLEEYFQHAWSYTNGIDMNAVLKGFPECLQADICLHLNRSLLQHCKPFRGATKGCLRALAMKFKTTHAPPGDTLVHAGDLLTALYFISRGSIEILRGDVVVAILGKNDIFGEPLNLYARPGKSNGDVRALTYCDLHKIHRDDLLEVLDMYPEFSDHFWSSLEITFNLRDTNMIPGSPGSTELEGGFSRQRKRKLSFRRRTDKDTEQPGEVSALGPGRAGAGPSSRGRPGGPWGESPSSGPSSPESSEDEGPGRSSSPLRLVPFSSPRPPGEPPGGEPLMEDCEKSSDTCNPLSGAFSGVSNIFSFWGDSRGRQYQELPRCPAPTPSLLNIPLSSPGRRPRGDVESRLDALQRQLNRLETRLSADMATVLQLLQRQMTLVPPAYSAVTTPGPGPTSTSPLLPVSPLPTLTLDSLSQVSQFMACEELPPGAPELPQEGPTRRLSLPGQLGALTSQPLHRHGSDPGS
row,Compound,"hERG current change (%, negative = inhibition) at 10uM"
1,CC(C)NC(=O)C1CCN(C2CCN(Cc3nc(C(C)C)cs3)CC2)CC1,-49.5%
2,Cc1ccc(NS(=O)(=O)c2c(C)[nH]c(=O)[nH]c2=O)c(C)c1,24.3%
3,COc1ccc(/C=C(\C#N)C(=O)NCc2ccccc2)cc1,19.4%
4,O=C(CN1CCOCC1)Nc1c2c(nc3ccccc13)N(Cc1ccccc1)CC2.O=C(O)C(=O)O,-68.9%
5,CN(Cc1cccnc1)Cc1c(C(=O)N2CCc3ccccc3C2)nc2ccc(Cl)cn12,-20.1%
6,Cc1ccc(OCC(=O)NCc2ccccn2)cc1,12.4%
7,O=C(CNC(=O)c1cccc(OC(F)F)c1)OCc1cc(=O)n2cc(Br)ccc2n1,-55.2%
8,Cc1cccc(-c2ccc3ncnc(NCc4cccnc4)c3c2)c1,-70.5%
9,COCCNC(=O)CSc1cc(=O)n(C)c2cc(Cl)ccc12,2.04%
10,COc1cccc(NC(=O)CSc2ccc(-c3ccco3)nn2)c1,-48.1%
11,COc1cc2c(cc1OC)C(C)N(C(=O)/C=C/c1cc(OC)c(OC)c(OC)c1)CC2 (stereo not shown),7.57%
12,Cc1nc2scc(C)n2c(=O)c1S(=O)(=O)N1CCN(c2ccccc2)CC1,-26.3%
13,Cc1sc2nc(CN3CCOCC3)[nH]c(=O)c2c1-c1ccccc1,2.19%
14,COc1ccc(S(=O)(=O)n2cnc3ccccc32)cc1.Cl,13.4%
15,CN1C=CC2=C(C#N)C(N)C(C#N)(C#N)[C@H](c3ccccc3)[C@H]2C1 (stereo partly shown),-4.67%
16,Cc1ccc(Nc2c(-c3ccccn3)nc3cccc(C)n23)cc1,10.1%
17,CCCCOC(=O)c1ccc(NC(=O)C(=O)NCCN(C)C)cc1,-28.9%
18,O=C(O)c1ccccc1NS(=O)(=O)c1cccc2nsnc12,18.3%
19,COC(=O)CN(c1cccc(C(C)=O)c1)S(C)(=O)=O,9.02%
20,Cc1ccc(S(=O)(=O)/N=c2\scc(C)n2C)cc1,0.491%
21,O=C(NCCc1ccc(F)cc1)C(=O)NCC1CCCN1S(=O)(=O)c1ccccc1 (stereo not shown),-61.7%
22,O=C(c1[nH]ncc1-c1cccc(Br)c1)C1CO1 (stereo not shown),3.39%

row,Compound,"hERG current change (%, negative = inhibition) at 10uM"
1,CN(C)CCO[C@@H](c1ccc(Cl)cc1)c1ccccn1.O=C(O)/C=C\C(=O)O,-29.5%
2,COc1ccc2[nH]cc(C(=O)CN(C)CCc3ccc(OC)c(OC)c3)c2c1,-70.3%
3,Cc1ccc(-n2nc(C)c3c(C)c(CCC(=O)O)c(C)nc32)cc1,12.6%
4,CCC(C)C(=O)Nc1nnc(SCC(=O)Nc2ccccc2F)s1 (stereo not shown),10.1%
5,CN(C)S(=O)(=O)c1ccc(N2CCCC2)c(C(=O)NNC(=O)COc2ccccc2F)c1,-61.4%
6,CC(=O)Nc1ccc(S(=O)(=O)N2CCN(C(=O)Cc3ccccc3)CC2)cc1,-1.44%
7,C=CCN1C2CCCC1CC(NC(=O)Nc1cc(C)cc(C)c1)C2 (stereo not shown),-51.8%
8,COC(=O)C(CC(C)C)NC(=O)CNC(=O)c1ccccc1C (stereo not shown),3.34%
9,COC(=O)c1cc2c(s1)-c1ccccc1OC2,0.157%
10,Cl.NS(=O)(=O)c1cccc(N2CCNCC2)c1,11.7%
11,CCOC(=O)c1cccc(NC(=O)c2cc3ccccc3o2)c1,1.39%
12,Cc1cc(C(=O)CN2CCCC2)c(C)n1-c1ccc(Cl)cc1,7.43%
13,CC(C)CCn1c(Sc2nc3ccccc3o2)nc2c1c(=O)[nH]c(=O)n2C,-20.8%
14,CCCOC(=O)c1ccc(NC(=O)Oc2ccccc2)cc1,3.21%
15,Cc1cc(=O)n(C)c(=O)n1CCCNc1ccccc1.O=C(O)C(=O)O,-4.01%
16,O=C(COc1ncnc2sccc12)N1CCc2ccccc2C1,0.518%
17,O=C(NCCc1nnc2ccc(NCc3ccc(F)cc3)nn12)c1ccccc1,-29%
18,COc1ccc(OC)c(S(=O)(=O)N2CCC(C(=O)N3CCN(c4ccc(F)cc4)CC3)CC2)c1,-78%
19,Cc1ccc(-c2nnc(CSc3nnc(COc4ccccc4)n3-c3ccc(C)cc3)o2)cc1,-7.47%
20,CCOP(=O)(OCC)C(NC(=O)Nc1ccc(Cl)cc1)C(=O)N(CC)CC (stereo not shown),-13.4%
21,CC(=O)NS(=O)(=O)c1ccc(NC(=O)/C=C/c2cn(-c3ccccc3)nc2-c2ccccc2)cc1,34%
22,COCCN(C(=O)CC1C(=O)NCCN1Cc1ccc(-c2ccccc2)cc1)C(C)C (stereo not shown),1%

row,Compound,"hERG current change (%, negative = inhibition) at 10uM"
1,Cc1ccc(S(=O)(=O)N2CCN(Cc3nc4sc(C)c(C)c4c(=O)[nH]3)CC2)cc1,18.2%
2,COc1ccc(OC)c(C2CC(=O)N3CN(c4ccccc4)CSC3=C2C#N)c1 (stereo not shown),9.38%
3,CC(=O)Nc1ccc(S(=O)(=O)N2CCN(c3cc(C)nc4ncnn34)CC2)cc1,-27.9%
4,COc1cc(CNCc2ccccn2)ccc1OCc1ccc(Cl)cc1Cl.Cl,-58.1%
5,CC(=O)NC(CC(=O)OCc1ccc([N+](=O)[O-])cc1)c1ccccc1 (stereo not shown),-63.1%
6,CC1(NC(=S)Nc2ccccc2)CCS(=O)(=O)C1 (stereo not shown),13.8%
7,O=C(NC(=S)N1CCN(c2ccc([N+](=O)[O-])cc2)CC1)c1ccccc1Cl,-39.8%
8,Cc1cccc(N2C(=O)CC(N3CCN(Cc4ccc5c(c4)OCO5)CC3)C2=O)c1 (stereo not shown),-19.1%
9,O=C(NCc1cccs1)c1ccccc1[N+](=O)[O-],-11.4%
10,COc1ccc(CCNC(=O)C2CCN(S(=O)(=O)c3cccc4cccnc34)CC2)cc1OC,12.1%
11,COc1cccc(OCc2cc(C(=O)N3CCN(c4ccccc4O)CC3)no2)c1,4.71%
12,O=C1CC(c2cccc([N+](=O)[O-])c2)c2c(ccc3ccccc23)N1 (stereo not shown),10.3%
13,CCOC(=O)C1CCN(C2CCN(C(=O)c3oc4c(F)cccc4c3C)CC2)CC1,-71.1%
14,Cc1nc2ccccc2n1C1CCN(C(=O)Nc2ccccc2)CC1,-60.5%
15,COc1ccc(C(=O)CN2CCN(c3cc(C)nc4ccccc34)CC2)cc1,-68.8%
16,Cc1ccc(NC(C)C(=O)N/N=C/c2ccc([N+](=O)[O-])s2)cc1 (stereo not shown),8.3%
17,COc1ccc(OCc2cc(C(=O)O)c(C)o2)cc1,2.69%
18,Cc1cc(C)cc(C(=O)Nc2ccncc2)c1,7.83%
19,COc1ccc(Oc2ncccc2[N+](=O)[O-])cc1,6.57%
20,CC(=O)c1ccc(N2CCN(C(=O)c3cc(-c4ccncc4)nc4ccc(Br)cc34)CC2)cc1,-42%
21,COc1ccc(N(CC(O)CN2CCCCC2)S(=O)(=O)c2ccc(C)cc2)cc1 (stereo not shown),-78.6%
22,CC1CC(C)CN(C(=O)c2ccc3ccccc3c2)C1 (stereo not shown),-19.2%

row,Compound,"hERG current change (%, negative = inhibition) at 10uM"
1,CCS(=O)(=O)c1ncc(Cl)c(C(=O)Nc2ccc(S(=O)(=O)N3CCC(C)CC3)cc2)n1,14.9%
2,Cc1c(C(=O)N2CCN(c3ccc([N+](=O)[O-])cc3)CC2)oc2ccccc12,-72.8%
3,CCCCC(NC(=O)Cc1c(C)c2cc3c(-c4ccccc4)coc3c(C)c2oc1=O)C(=O)O (stereo not shown),13.2%
4,Cc1noc(C)c1COc1cccc(C(=O)OCC(=O)N2CC(=O)Nc3ccccc32)c1,-0.541%
5,CCN(CC(=O)NCc1cccs1)S(=O)(=O)c1ccc(NC(C)=O)cc1,-7.22%
6,CCCNC(=O)[C@H]1N2C(=O)c3c(ccc(OC)c3OC)C2SC1(C)C (stereo partly shown),16.4%
7,C/C=C/n1ccnc1CC(O)(c1ccccc1)c1ccc(C)cc1 (stereo not shown),-22.5%
8,Cc1ccc(/C=N/NC(=O)c2ccco2)s1,-2.98%
9,OCC#CC[N+]1(CC#Cc2ccccc2)CCCC1.[Br-],14.5%
10,Br.CC1CCCC(C)N1Cc1cn2ccccc2n1 (stereo not shown),7.29%
11,Cc1ccc(Cc2cnc(N3C(=N)SC(c4ccccc4)C3=O)s2)cc1 (stereo not shown),3.87%
12,CN(C)CCNc1ccc(-c2nn(C)c(=O)c3ccccc23)cc1[N+](=O)[O-],-1.47%
13,Cc1ccc(OCC(O)Cn2c(N3CCCCC3)nc3c2c(=O)[nH]c(=O)n3C)cc1 (stereo not shown),9.46%
14,O=C(c1cccnc1)N1CCN(c2ccccc2Cl)CC1,-18.5%
15,N#CCCN1CCN(C(=S)c2ccc(-c3ccc(Cl)cc3)o2)CC1,-55.8%
16,CCCc1cc(=O)oc2cc(C)cc(OCC(=O)Nc3ccccn3)c12,13.2%
17,CN1/C(=C\C=N\O)C(C)(C)c2ccccc21,17.1%
18,COc1ccc(S(=O)(=O)NCC(=O)N(CC(=O)NCc2ccccc2)Cc2ccco2)cc1,-17%
19,Cc1sc2nc(C(C)C)nc(SCC(=O)N3CCOCC3)c2c1C,-0.958%
